The results in this text go back to ChEMBL document CHEMBL2218924, “A broad activity screen in support of a chemogenomic map for kinase signalling research and drug discovery” (Biochem J, 2013).

The target in assay [1] is Vascular endothelial growth factor receptor 3 (Homo sapiens) (UniProt P35916). To be noted: at 10 µM.
Assay [2] addresses Macrophage colony-stimulating factor 1 receptor (Homo sapiens) (UniProt P07333). To be noted: at 1 µM.
Assay [3] shares this target. As to conditions: at 10 µM.
Assay [4] deals with Tyrosine-protein kinase Fyn (Homo sapiens) (UniProt P06241). As to conditions: at 1 µM.
Chain of Tyrosine-protein kinase Fyn (Homo sapiens) (P06241 2-537 limits assumed): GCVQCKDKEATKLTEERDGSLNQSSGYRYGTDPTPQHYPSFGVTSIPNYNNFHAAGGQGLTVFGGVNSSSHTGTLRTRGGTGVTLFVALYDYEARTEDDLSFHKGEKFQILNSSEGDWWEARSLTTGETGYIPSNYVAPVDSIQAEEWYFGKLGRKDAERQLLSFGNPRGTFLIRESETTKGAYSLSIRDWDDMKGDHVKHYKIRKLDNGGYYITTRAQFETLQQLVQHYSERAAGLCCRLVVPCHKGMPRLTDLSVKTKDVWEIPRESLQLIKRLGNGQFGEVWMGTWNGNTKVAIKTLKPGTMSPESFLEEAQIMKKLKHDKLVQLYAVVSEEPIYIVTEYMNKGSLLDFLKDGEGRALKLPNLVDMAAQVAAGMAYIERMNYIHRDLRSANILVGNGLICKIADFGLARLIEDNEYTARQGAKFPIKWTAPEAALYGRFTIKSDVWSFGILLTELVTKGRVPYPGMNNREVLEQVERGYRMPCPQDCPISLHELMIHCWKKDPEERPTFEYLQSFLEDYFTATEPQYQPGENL
For assay [5] the target is unchanged. As to conditions: at 10 µM.
The target in assay [6] is T1, Mitogen-activated protein kinase kinase kinase kinase 2 (Homo sapiens) (UniProt Q12851).
T1 sequence (whole entry): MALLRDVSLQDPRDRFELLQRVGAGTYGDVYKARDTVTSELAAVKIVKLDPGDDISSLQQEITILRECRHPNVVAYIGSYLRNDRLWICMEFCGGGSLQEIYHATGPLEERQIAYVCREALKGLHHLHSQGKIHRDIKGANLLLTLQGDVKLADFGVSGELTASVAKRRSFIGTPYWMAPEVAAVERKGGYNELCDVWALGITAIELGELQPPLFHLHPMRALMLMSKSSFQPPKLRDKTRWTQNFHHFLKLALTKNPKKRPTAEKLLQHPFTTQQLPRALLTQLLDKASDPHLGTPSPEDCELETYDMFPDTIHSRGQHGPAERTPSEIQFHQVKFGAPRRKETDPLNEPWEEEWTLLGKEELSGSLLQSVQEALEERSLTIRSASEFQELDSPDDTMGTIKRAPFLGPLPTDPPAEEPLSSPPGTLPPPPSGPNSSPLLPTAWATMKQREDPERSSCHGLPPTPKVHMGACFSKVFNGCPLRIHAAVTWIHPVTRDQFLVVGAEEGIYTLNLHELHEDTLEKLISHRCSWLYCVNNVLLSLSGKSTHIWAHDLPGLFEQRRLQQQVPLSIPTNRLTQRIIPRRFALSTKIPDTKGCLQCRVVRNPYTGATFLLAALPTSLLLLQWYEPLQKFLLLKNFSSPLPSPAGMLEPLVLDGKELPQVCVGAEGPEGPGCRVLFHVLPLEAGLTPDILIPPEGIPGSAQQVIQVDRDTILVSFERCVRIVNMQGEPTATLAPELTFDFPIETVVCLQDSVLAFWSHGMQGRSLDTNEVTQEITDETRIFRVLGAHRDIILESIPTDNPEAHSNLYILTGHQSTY
As to conditions: at 10 µM.

In assay [7] the target is T2, Rhodopsin kinase GRK7 (Homo sapiens) (UniProt Q8WTQ7).
T2 sequence (whole entry): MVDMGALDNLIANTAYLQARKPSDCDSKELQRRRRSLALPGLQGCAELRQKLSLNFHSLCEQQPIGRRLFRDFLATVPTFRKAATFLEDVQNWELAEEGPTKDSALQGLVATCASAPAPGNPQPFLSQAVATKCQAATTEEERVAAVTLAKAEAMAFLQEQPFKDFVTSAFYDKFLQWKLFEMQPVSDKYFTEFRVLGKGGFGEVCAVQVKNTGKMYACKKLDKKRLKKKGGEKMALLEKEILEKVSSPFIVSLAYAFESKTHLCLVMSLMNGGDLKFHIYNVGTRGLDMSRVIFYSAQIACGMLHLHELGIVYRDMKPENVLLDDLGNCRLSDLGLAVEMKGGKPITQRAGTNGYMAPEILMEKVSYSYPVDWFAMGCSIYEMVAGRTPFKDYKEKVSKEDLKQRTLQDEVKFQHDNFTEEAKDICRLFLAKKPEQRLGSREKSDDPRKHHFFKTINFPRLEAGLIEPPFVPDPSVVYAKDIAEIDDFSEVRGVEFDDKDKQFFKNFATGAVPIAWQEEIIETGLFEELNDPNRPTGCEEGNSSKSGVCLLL
As to conditions: at 1 µM.

Assay [8] addresses T2, Rhodopsin kinase GRK7 (Homo sapiens). As to conditions: at 10 µM.
Assay [9] deals with Glycogen synthase kinase-3 beta (Homo sapiens) (UniProt P49841). As to conditions: at 1 µM.
Chain of Glycogen synthase kinase-3 beta (Homo sapiens) (P49841 whole entry, looked up): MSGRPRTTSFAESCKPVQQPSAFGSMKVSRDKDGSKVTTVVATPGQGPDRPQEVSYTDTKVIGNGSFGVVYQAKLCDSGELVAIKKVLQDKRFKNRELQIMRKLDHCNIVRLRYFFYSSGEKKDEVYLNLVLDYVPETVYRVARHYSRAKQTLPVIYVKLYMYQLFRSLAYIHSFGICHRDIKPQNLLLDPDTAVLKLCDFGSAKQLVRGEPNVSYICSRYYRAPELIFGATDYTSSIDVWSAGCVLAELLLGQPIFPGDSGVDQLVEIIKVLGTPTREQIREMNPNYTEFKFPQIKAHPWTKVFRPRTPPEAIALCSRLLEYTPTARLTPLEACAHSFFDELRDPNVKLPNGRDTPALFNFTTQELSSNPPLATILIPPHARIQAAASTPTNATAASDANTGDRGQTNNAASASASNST
Assay [10] shares this target. As to conditions: at 10 µM.
The target of assay [11] is G protein-coupled receptor kinase 6 (Homo sapiens) (UniProt P43250). To be noted: at 10 µM.
Assay [12] addresses Glycogen synthase kinase-3 alpha (Homo sapiens) (UniProt P49840). As to conditions: at 1 µM.
Assay [13] shares this target. As to conditions: at 10 µM.
The target of assay [14] is T1, Mitogen-activated protein kinase kinase kinase kinase 2 (Homo sapiens). As to conditions: at 1 µM.
In assay [15] the target is G protein-coupled receptor kinase 5 (Homo sapiens) (UniProt P34947). As to conditions: at 10 µM.
Chain of G protein-coupled receptor kinase 5 (Homo sapiens) (P34947 whole entry, looked up): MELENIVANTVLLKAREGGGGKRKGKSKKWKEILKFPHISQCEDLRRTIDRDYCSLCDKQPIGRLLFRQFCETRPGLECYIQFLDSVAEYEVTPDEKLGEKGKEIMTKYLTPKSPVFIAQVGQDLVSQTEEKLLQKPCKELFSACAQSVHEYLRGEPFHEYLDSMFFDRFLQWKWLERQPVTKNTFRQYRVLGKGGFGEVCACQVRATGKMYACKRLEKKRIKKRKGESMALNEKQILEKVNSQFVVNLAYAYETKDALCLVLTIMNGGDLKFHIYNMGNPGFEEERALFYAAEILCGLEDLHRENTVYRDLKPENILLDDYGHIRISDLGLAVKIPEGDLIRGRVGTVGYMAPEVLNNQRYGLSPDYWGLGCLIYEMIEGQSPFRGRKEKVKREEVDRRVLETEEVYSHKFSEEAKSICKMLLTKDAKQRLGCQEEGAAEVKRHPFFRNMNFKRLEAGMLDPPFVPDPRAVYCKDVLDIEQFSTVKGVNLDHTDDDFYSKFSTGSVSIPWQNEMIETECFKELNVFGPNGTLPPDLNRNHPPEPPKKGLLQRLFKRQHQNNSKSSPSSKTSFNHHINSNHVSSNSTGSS
Assay [16] concerns the target Homeodomain-interacting protein kinase 1 (Homo sapiens) (UniProt Q86Z02). As to conditions: at 1 µM.
For assay [17] the target is unchanged. As to conditions: at 10 µM.
For assay [18], the target named is Homeodomain-interacting protein kinase 2 (Homo sapiens) (UniProt Q9H2X6). As to conditions: at 1 µM.
Assay [19] shares this target. As to conditions: at 10 µM.
Assay [20] addresses Homeodomain-interacting protein kinase 3 (Homo sapiens) (UniProt Q9H422). To be noted: at 1 µM.

Chain of Vascular endothelial growth factor receptor 3 (Homo sapiens) (P35916 whole entry): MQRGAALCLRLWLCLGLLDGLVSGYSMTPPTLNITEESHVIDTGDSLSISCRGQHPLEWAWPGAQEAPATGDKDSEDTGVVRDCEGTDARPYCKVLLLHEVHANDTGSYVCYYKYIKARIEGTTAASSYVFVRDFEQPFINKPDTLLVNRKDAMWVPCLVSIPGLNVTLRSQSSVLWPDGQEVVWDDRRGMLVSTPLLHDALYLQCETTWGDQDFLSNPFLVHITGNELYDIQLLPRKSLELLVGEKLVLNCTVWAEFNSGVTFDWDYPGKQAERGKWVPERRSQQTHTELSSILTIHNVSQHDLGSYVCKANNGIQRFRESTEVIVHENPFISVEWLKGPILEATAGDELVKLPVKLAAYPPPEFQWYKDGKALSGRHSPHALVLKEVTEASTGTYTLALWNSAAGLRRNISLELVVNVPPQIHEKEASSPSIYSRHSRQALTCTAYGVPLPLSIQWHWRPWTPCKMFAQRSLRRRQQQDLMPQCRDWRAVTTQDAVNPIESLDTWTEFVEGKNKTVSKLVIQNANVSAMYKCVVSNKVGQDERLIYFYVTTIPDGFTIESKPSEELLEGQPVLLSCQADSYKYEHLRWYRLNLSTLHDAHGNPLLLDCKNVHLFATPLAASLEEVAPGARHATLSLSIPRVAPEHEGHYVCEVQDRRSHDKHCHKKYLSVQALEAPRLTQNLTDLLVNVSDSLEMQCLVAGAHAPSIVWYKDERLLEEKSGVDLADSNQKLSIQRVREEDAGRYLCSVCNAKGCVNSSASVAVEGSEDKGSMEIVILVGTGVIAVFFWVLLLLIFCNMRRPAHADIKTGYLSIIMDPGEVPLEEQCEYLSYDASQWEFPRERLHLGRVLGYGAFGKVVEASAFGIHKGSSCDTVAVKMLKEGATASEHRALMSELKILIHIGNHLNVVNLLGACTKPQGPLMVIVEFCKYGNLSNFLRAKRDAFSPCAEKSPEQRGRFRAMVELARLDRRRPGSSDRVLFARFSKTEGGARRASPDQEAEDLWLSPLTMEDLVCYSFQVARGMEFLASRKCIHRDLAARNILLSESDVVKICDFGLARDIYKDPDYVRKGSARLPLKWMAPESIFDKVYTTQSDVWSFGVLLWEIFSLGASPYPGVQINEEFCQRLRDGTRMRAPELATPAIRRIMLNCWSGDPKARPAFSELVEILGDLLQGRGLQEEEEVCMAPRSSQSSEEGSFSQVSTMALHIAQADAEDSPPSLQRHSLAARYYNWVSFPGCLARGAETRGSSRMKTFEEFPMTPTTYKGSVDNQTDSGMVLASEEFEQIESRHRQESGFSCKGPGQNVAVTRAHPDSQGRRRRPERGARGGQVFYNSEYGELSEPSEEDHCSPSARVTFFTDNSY
Chain of Homeodomain-interacting protein kinase 1 (Homo sapiens) (Q86Z02 whole entry, looked up): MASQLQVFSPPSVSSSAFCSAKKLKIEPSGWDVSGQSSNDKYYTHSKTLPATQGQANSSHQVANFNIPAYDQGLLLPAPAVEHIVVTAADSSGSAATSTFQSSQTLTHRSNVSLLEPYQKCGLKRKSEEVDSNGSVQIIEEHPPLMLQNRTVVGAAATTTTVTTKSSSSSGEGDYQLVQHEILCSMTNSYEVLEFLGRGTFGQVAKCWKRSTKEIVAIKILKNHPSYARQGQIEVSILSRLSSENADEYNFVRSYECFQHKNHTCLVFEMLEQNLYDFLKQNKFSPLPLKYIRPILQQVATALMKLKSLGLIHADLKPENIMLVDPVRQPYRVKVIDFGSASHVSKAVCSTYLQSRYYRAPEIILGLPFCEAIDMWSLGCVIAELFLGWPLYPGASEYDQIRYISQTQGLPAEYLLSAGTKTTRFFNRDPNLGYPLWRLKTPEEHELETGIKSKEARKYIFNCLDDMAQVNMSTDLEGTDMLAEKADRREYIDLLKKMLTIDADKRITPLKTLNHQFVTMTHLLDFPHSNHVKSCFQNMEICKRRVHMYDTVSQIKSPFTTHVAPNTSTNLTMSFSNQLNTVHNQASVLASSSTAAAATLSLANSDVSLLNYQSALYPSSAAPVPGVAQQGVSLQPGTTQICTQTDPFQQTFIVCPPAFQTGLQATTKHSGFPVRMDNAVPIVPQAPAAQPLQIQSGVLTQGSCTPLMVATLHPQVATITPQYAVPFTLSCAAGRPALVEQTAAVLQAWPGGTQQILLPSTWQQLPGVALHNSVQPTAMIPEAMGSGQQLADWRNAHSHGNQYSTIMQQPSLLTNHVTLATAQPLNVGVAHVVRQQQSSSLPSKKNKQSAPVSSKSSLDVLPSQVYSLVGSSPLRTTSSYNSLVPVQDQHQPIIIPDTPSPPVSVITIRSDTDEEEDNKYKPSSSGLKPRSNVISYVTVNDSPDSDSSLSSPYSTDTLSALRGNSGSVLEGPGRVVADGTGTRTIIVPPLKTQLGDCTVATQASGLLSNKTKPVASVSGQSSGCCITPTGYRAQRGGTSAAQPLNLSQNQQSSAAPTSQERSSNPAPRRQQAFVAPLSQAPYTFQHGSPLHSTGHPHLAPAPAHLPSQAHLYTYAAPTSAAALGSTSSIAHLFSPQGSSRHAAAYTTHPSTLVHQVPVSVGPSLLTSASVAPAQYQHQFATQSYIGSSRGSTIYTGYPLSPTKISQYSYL
Chain of Macrophage colony-stimulating factor 1 receptor (Homo sapiens) (P07333 whole entry): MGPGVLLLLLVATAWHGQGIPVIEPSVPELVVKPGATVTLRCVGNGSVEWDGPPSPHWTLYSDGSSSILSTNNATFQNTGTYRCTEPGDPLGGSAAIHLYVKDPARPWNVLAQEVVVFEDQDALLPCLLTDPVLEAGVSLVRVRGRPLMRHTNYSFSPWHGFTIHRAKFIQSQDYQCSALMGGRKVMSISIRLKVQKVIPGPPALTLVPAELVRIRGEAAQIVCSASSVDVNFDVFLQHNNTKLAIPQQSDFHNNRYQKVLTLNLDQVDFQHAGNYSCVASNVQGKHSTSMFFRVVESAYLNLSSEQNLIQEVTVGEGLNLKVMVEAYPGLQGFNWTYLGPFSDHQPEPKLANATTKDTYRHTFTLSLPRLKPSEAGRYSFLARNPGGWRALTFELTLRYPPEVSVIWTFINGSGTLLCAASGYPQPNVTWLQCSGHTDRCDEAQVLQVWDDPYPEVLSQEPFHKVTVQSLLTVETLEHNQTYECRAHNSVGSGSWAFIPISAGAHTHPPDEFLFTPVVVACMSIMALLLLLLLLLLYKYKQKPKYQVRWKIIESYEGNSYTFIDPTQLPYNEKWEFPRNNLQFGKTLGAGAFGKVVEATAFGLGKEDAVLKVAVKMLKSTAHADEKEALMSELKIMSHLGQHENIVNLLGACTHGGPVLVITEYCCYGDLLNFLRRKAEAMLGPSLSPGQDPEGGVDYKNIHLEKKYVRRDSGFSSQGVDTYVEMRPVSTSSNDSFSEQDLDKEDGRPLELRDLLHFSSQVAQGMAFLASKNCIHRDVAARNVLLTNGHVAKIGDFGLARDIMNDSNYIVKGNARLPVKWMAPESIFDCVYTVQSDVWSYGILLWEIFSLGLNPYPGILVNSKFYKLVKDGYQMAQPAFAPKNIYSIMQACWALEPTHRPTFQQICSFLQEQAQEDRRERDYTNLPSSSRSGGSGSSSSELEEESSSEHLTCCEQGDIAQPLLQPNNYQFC

With `O=C1Nc2ccccc2/C1=C\c1c(Cl)[nH]c2ccccc12`, the residual activity stood at 8% in [1]; 79% in [2]; 27% in assay [3]; 81% in [4]; 59% in assay [5]; 69% in assay [6]. In addition, the residual activity in [7] was determined as 99%; in [8] it was 87%; in assay [9], 141%; in assay [10] it was 80%.

For the compound `COc1cc2c(cc1OC)-c1n[nH]c(Nc3cccc(F)c3)c1C2`, the residual activity amounted to 1% in [2]; 0% in [3]; 16% in assay [4]; 0% in assay [5]; 44% in assay [6]; 81% in assay [11]. Further, the residual activity is 80% in assay [8], 115% in assay [12], 108% in assay [13] and 75% in assay [10].

In the case of `O=C(Nc1nc2ccccc2n1CCN1CCOCC1)c1cccc([N+](=O)[O-])c1`, the residual activity stood at 40% in assay [1]; 8% in assay [2]; 5% in assay [3]; 70% in assay [14]; 67% in assay [6]; 85% in [15]. For the same compound, the values for the residual activity in assay [8], in assay [12] and in assay [13] were 79%, 113% and 116%, respectively.

For `NCCNc1ncc(C(N)=O)c(Nc2cccc(C(F)(F)F)c2)n1`, the residual activity turned out to be 48% in assay [1]; 57% in assay [2]; 4% in [3]; 13% in assay [14]; 0% in assay [6]; 79% in [15]. Also, the figures for the residual activity in [11] and in assay [10] were 73% and 26%, respectively.

As for `CC(C)(C)n1nc(Cc2cccc3ccccc23)c2c(N)ncnc21`, the residual activity in assay [1] was determined as 5%; in assay [2], 59%; in [3], 6%; in assay [4], 30%; in assay [5], 3%; in [6], 44%. The residual activity was determined as 96% in assay [15]; 98% in assay [7]; 56% in assay [8]; 116% in assay [12]; 130% in assay [13]; 103% in assay [9]. For the same compound, the residual activity in [10] was 65%; in [16] it was 95%; in [17] it was 107%; in assay [18], 101%; in assay [19] it was 110%; in assay [20], 93%.

As to `CC(C)[C@H](CO)Nc1nc(Nc2cc(N)cc(Cl)c2)c2ncn(C(C)C)c2n1`, the residual activity in [1] amounted to 3%; in assay [2] it was 55%; in assay [3] it was 21%; in assay [4], 9%; in assay [5] it was 0%; in assay [15], 44%. Besides, the residual activity was found to be 40% in [11]; 58% in [7]; 10% in assay [8]; 80% in [12]; 28% in assay [13]; 60% in [17]. The figures for the residual activity in [18] and in assay [19] were 86% and 32%, respectively.

Turning to `O=C(c1ccccc1)c1ccc(N2CCOCC2)cc1O`, the residual activity in assay [1] was 85%; in [2], 75%; in assay [3], 55%; in assay [14], 95%; in assay [6], 89%; in assay [11] it was 88%. Besides, the residual activity in assay [8] turned out to be 95%; in assay [12], 91%; in assay [13] it was 121%; in [9], 96%; in assay [10], 87%; in assay [16] it was 98%. Further, the residual activity was found to be 97% in assay [17], 97% in assay [18], 94% in assay [19] and 87% in [20].

In the case of `COc1ccc2c(c1)c(C1=C(c3c[nH]c4ccccc34)C(=O)NC1=O)cn2CCCN(C)C`, the residual activity amounted to 0% in [1]; 59% in [2]; 36% in [3]; 60% in [5]; 75% in assay [14]; 30% in assay [6]. For the same compound, the residual activity is 51% in [15]; 44% in assay [8]; 15% in [12]; -1% in [13]; 30% in [9]; 4% in assay [10]. Further, the residual activity in [17] worked out at 34%; in [18], 57%; in assay [19] it was 13%; in assay [20] it was 72%.

For `CC(C)N(CCC(=O)c1ccc2ccccc2c1)Cc1ccccc1`, the residual activity in assay [3] was found to be 125%; in [4], 88%; in [5], 88%; in assay [14], 82%; in [6] it was 80%; in [13] it was 135%. Besides, the residual activity in assay [20] was 86%.

As for `CN([C@@H](Cc1ccc(OS(=O)(=O)c2cccc3cnccc23)cc1)C(=O)N1CCN(c2ccccc2)CC1)S(=O)(=O)c1cccc2cnccc12`, the residual activity in assay [8] amounted to 85%.

`Oc1cccc(-c2nc(N3CCOCC3)c3oc4ncccc4c3n2)c1`: the residual activity turned out to be 78% in [2]; 80% in assay [3]; 82% in assay [4]; 88% in [5]; 85% in assay [6]; 93% in assay [7]. Also, the residual activity was 94% in [8]; 127% in assay [13]; 84% in assay [18]; 89% in [19]; 93% in [20].

As to `N#C/C(=C\c1ccc(O)c(O)c1)C(=O)NCc1ccccc1`, the residual activity turned out to be 67% in [2]; 81% in assay [3]; 80% in [5]; 85% in assay [6]; 101% in assay [18].

Turning to `O=C(Nc1ccc(Cl)cc1)c1ccccc1NCc1ccncc1`, the residual activity in assay [1] stood at 0%; in assay [2] it was 1%; in assay [3] it was 0%; in assay [4] it was 102%; in [5], 70%; in [6], 58%. Also, the residual activity in assay [12] is 118%; in assay [13] it was 130%.

As to `N#C/C(=C1/Nc2ccccc2S1)c1ccnc(NCCc2cccnc2)n1`, the residual activity is 22% in assay [1]; 70% in assay [2]; 31% in [3]; 79% in assay [14]; 18% in assay [6]; 1% in assay [12]. In addition, the residual activity in assay [13] is -1%; in [9] it was 8%; in assay [10] it was 1%; in assay [18], 47%; in assay [19], 6%; in assay [20], 88%.

`O=c1cc(N2CCOCC2)oc2c(-c3ccccc3)cccc12`: the residual activity came to 72% in assay [1]; 66% in assay [2]; 62% in [3]; 70% in [6]; 77% in [11]; 81% in assay [8].

On to `NC(=O)c1ccc(-c2nc(-c3ccc4c(c3)OCCO4)c(-c3ccccn3)[nH]2)cc1`, for which the residual activity in [1] worked out at 46%; in assay [2] it was 74%; in assay [3], 64%; in assay [4], 81%; in assay [5], 83%; in assay [6], 94%. Further, the residual activity in [11] turned out to be 88%; in [9], 117%; in assay [10], 98%.

Regarding `NC(=O)c1cccc(-c2cc(Nc3ccc(OC(F)(F)F)cc3)ncn2)c1`, the residual activity was 81% in assay [1]; 74% in assay [2]; 73% in [3]; 78% in assay [5]; 88% in [6]; 100% in assay [11]. Further, the residual activity in assay [12] came to 98%; in assay [13], 82%; in assay [10] it was 64%.

In the case of `Nc1ncnc2c1cnn2-c1ccccc1`, the residual activity amounted to 82% in assay [1]; 67% in [3]; 79% in [4]; 58% in assay [5]; 100% in [14]; 93% in [11]. Further, the residual activity in [8] was 94%; in assay [13], 140%; in [9], 84%; in assay [18] it was 101%; in assay [19], 95%; in [20], 99%.

For `O=S(=O)(c1cccc2cnccc12)N1CCCNCC1`, the results for the residual activity in assay [1], in assay [6] and in assay [9] were 52%, 83% and 136%, respectively.

Regarding `CCCCc1c(-c2ccc(O)cc2)[nH]c2nccnc12`, the residual activity was determined as 2% in assay [1]; 6% in assay [3]; 43% in assay [4]; 11% in assay [5]; 7% in [14]; 4% in assay [6]. The residual activity in assay [15] amounted to 90%; in assay [11], 90%; in assay [7], 86%; in assay [8] it was 87%; in assay [12], 62%; in assay [13], 20%. Besides, the residual activity in [9] was 79%; in [10], 73%; in assay [19] it was 62%.

For the compound `COc1cc2ncnc(Nc3cccc(Cl)c3)c2cc1OC`, the residual activity in [1] was 6%; in assay [2] it was 88%; in assay [3] it was 38%; in [4], 41%; in assay [5], 6%; in [6] it was 50%. Also, the residual activity in assay [7] worked out at 106%; in assay [12] it was 101%; in [13] it was 121%; in [20], 110%.
